Screens (PubChem BioAssay)
This is a sample that favours compounds with a hit; in the whole collection about 2.2% have one here.
PLC-gamma1 inh: PLC-gamma1 enzyme inhibitors, primary screen, biochemical, fluorescence, purified enzyme | 1-phosphatidylinositol 4,5-bisphosphate phosphodiesterase gamma-1 (Homo sapiens), P19174 | fluorogenic substrate | inhibition, % at 12.2 µM | 370,000 compounds, 0.84% hits; in the data active = inhibition above about 9.5%
PfM18AAP inh-1: PfM18AAP inhibitors, malaria aminopeptidase, primary screen, biochemical, QFRET, recombinant enzyme; M18 aspartyl aminopeptidase (Plasmodium falciparum 3D7); inhibition, % at 7.35 µM; H-Glu-NHMec fluorogenic cleavage; 290,000 compounds, 1.2% hits;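 active = inhibition above the campaign mean inhibition over all tested compounds plus 3 SD, cut at about 28% in these data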;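 also: 0% = plate median of test compound wells and 100% = 2 mM ZnCl2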
PLC-beta3 inh: human PLC-beta3 inhibitors, primary screen, biochemical, fluorescence. 1-phosphatidylinositol 4,5-bisphosphate phosphodiesterase beta-3 (Homo sapiens), Q01970. Purified PLC-beta3, fluorogenic substrate. inhibition, % at 12.2 µM. 370,000 compounds, 0.18% hits; in the data active = inhibition above about 11%;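 also: 0% = median of compound wells on plate and 100% = full blocker control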
GC-A act: GC-A stimulated cGMP production enhancers – HEK293 GC-A cells, cGMP TR-FRET, EC30 ANP, primary screen; Atrial natriuretic peptide receptor 1 (Homo sapiens), P16066; 0% at EC30 ANP, 100% saturating ANP; activation, % at 10 µM; 370,000 compounds, 0.14% hits; in the data active = activation above about 40%
Rce1 inh: yeast Rce1p protease inhibitors, primary screen, biochemical, fluorescence, cell-free homogeneous; yeast membranes, quenched prenylated peptide cleavage fluorescence; calls only; 290,000 compounds, 0.27% hits; AID 2563, 2010;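 active = fall in fluorescence gain of 50% or more versus controls, with final raw signal at or below 3038400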;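 also: plate controls were neutral control wells for no effect and wells lacking membranes for full effect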
Target sequence (Q03530 whole entry, looked up): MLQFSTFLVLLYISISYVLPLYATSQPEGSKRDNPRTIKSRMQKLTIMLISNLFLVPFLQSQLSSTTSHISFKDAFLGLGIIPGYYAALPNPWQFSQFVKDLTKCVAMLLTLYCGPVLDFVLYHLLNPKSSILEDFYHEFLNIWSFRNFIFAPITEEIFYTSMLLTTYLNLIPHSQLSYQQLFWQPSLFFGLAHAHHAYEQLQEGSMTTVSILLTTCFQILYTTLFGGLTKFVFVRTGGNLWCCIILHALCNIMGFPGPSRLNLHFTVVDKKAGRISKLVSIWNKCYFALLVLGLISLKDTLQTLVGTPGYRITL
GC-B act: human GC-B receptor activators, primary screen, HEK293 GC-B cells, cGMP TR-FRET, EC30 CNP | 370,000 compounds, 0.11% hits | 0% at EC30 CNP, 100% saturating CNP | AID 1920062, 2024 | Atrial natriuretic peptide receptor 2 (Homo sapiens), P20594 | activation, % at 10 µM;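 active = activation at 10 µM reaching about 35% in either raw or pattern-adjusted values, limit read from the data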
PfM18AAP inh-2: PfM18AAP inhibitors, malaria aminopeptidase, confirmation, biochemical, QFRET, recombinant enzyme, triplicate; shares compounds with PfM18AAP inh-1; H-Glu-NHMec fluorogenic cleavage; inhibition, % at 7.35 µM; 2,400 compounds, 28% hits;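 active = mean inhibition over replicate wells above the hit cutoff set for the earlier primary screen, cut at about 29% in these data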;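 also: 0% = median of test compound wells and 100% = 2 mM ZnCl2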
CTSL1 confirm: cathepsin L1 inhibitors, retest, confirmation, counter-screen for PFM18AAP inhibitor project, biochemical, QFRET, triplicate; shares compounds with PfM18AAP inh-1; AID 2178, 2009; inhibition, % at 5.96 µM; 2,400 tested, under 10 active; purified cathepsin L1, Z-Leu-Arg-MCA fluorescence;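 active = average inhibition across replicates above the hit cutoff set in the earlier primary screen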;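 also: 0% = median of test compound wells and 100% = Z-Phe-Ala-diazomethylketone 1 µM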
* marks the source's active call; other numbers are inactive results; i = inactive; / = not tested or not shown; ! = not active in a repeat.

SMILES	PLC-gamma1 inh	PfM18AAP inh-1	PLC-beta3 inh	GC-A act	Rce1 inh	GC-B act	PfM18AAP inh-2	CTSL1 confirm
COC(=O)C1CN(Cc2cn(Cc3ccc(C)cc3)nn2)CCS(=O)(=O)N1Cc1ccccc1 (stereo not given)	4	/	0	3	/	-3	/	/
COC(=O)C1=C(C)N(Cc2ccc3c(c2)OCO3)C(=O)C1	3	34*	4	4	i	4	-55	2
CCN1CCc2c(sc(NC(=O)c3ccc(S(=O)(=O)N(CC)c4ccccc4)cc3)c2C(N)=O)C1	-135	36*	-127	-1	i	1	6	-7
Cc1ccc(C(=O)NC(=S)NNC(=O)CC#N)cc1	-2	33*	-1	4	/	3	-30	0
Cc1ccc(-c2c(C(=O)N/N=C/c3ccoc3)nnn2-c2nonc2N)cc1	-1	-7	-10	-4	i	1	/	/
Clc1ccc(C2Nc3cccc4cccc(c34)N2)cc1Cl	-5	36*	-11	-29	i	3	-24	-5
Cc1cc(C(=O)Nn2cnnc2)cs1	-1	26	2	0	i	2	/	/
COc1ccc(-c2cnnc(N/N=C/c3ccc(-c4ccc([N+](=O)[O-])cc4)o3)n2)cc1	-2	2	-2	0	/	-2	/	/
CCc1ccc(NC(=O)Cc2ccc(NC3=NC4CS(=O)(=O)CC4S3)cc2)cc1 (stereo not given)	2	1	1	1	i	-1	/	/
COC(=O)[C@H](C(C)C)N(Cc1cn(Cc2ccccc2)nn1)S(=O)(=O)c1ccccc1Br	-1	/	4	-1	/	-4	/	/
COc1ccc(-c2nn(-c3ccccc3)cc2/C=N/Nc2cccc(C(=O)O)c2)cc1	-12	33*	-18	-2	/	-1	-25	2
O=C(Nc1ccc(Cl)cc1)Nn1cnnc1	4	68*	0	-1	i	3	57*	0
COc1ccc(C(=O)n2cnc(N)n2)cc1	0	34*	1	6	i	4	54*	-1
COc1cc2nc(CSc3ncn[nH]3)[nH]c(=O)c2cc1OC	-12	63*	-17	3	i	-2	66*	-4
COc1ccc(/C=C/C(=O)NC2=NCCS2)c(OC)c1	-43	/	-52	1	/	-6	/	/
O=S1(=O)c2ccc(N3CCSCC3)cc2Oc2ccccc2CN1Cc1cn(Cc2cccc(F)c2)nn1	1	/	0	2	/	4	/	/
COc1ccc(C(CCOC(=O)Oc2ccccc2)c2cc(OC)cc(OC)c2)cc1 (stereo not given)	3	/	1	-2	/	2	/	/
O=C1C2CC=C(Cl)CC2C(=O)N1c1ncn[nH]1 (stereo not given)	-2	53*	1	2	i	2	8	-6
O=C(Nc1ccccc1N1CCCC1)C1CCN(S(=O)(=O)c2ccc(F)cc2)CC1	-4	/	-8	0	i	1	/	/
C[C@@H]1ON(C)[C@H]2C[C@H]3c4cc(-c5cccc(Cl)c5)ccc4CCN3C[C@@H]12	-6	/	-11	2	/	-2	/	/
Cc1nn(-c2ccccc2)c2sc(C(=O)NC3CCCCCC3)cc12	0	/	0	9	/	-5	/	/
O=C1C=C(O)c2cccc(O)c2C1=O	0	/	-6	2	/	-7	/	/
CC(C)c1ccc(C2CC(=O)N3CN(C)CSC3=C2C#N)cc1 (stereo not given)	/	18	/	/	i	/	/	/
CCCCOCCCNC(=O)C[C@H]1C[C@@]2(C(=O)OC)C(=C[C@H](C(C)(C)C)O[C@@H]2C)N(Cc2ccc3c(c2)OCO3)C1=O	4	/	1	-2	/	-6	/	/
CCC(CO)Nc1cccc2c1S(=O)(=O)N(Cc1cn(Cc3ccc(C(F)(F)F)cc3)nn1)Cc1ccccc1O2 (stereo not given)	-7	/	-7	1	/	1	/	/
SMILES	PLC-gamma1 inh	PfM18AAP inh-1	PLC-beta3 inh	GC-A act	Rce1 inh	GC-B act	PfM18AAP inh-2	CTSL1 confirm
O=C(c1cnn(C(=O)COc2ccccc2F)c1)c1cc(F)ccc1O	-3	43*	-8	-1	i	4	-15	-10
Nc1ccc(C(=O)O)c(O)c1	0	33*!	-1	5	i	-5	-23	-1
O=C(NCc1ccccc1)[C@@H]1CCCN1C(=O)[C@H]1CCCN1C(=O)c1c(F)cccc1F	3	/	-1	-1	/	2	/	/
Cc1scc(C(=O)Nn2cnnc2)c1-c1ccccc1	/	64*	/	1	i	-1	60*	0
Cc1cc(C)nc(SCCC(=O)N(C)C)n1	4	39*	2	2	i	-1	-4	-1
CC1=C([N+](=O)[O-])C(c2ccc(O)c(O)c2)NC(=O)N1 (stereo not given)	1	84*	-5	-2	i	2	81*	-4
COc1cccc2sc(NNC(=O)C3=COCCO3)nc12	-1	43*	-8	-3	i	1	26	-1
O=C(CN1CCN(S(=O)(=O)c2ccc(Br)cc2)CC1)c1ccc(O)c(O)c1	0	72*	-4	1	i	-2	40*	-1
O=C(O)c1ccccc1NS(=O)(=O)c1cccc(-n2sc3ccccc3c2=O)c1	-6	62*	-21	0	i	0	50*	-4
Cc1ccc(C(=O)Nn2cnnc2)c(Cl)c1	9	49*	0	-1	i	1	42*	-6
CN(C)S(=O)(=O)Oc1ccc(C(=O)Nc2ccc([N+](=O)[O-])cc2)cc1	3	1	2	-2	i	1	/	/
CCN(CC)c1ccc(NS(=O)(=O)c2ccc(OC)cc2)cc1	-2	32*	-2	-3	i	0	-27	1
C#CCNC(=O)C[C@@H]1C(=O)N(CC=C)C2=CCCCC[C@]21C(=O)OC	2	/	-2	1	/	-3	/	/
